Test results published in PubChem BioAssay.
Inconclusive results are not listed. Calls of active or inactive are those of the source.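 The calls were made as follows, unless noted: active = normalized viability below 100% at a tested concentration; inactive = the rest.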

Experiments:
[1] = viability loss in pontine glioma line – cell-based, SU-DIPG-XVII, MIPE5.0, CellTiter-Glo, qHTS, dose response (AID 1347060; cut-off not given, nearly all actives have AC50 up to about 26 µM;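 also: cells exposed to compound for 48 hours before viability readout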); settings: CellTiter-Glo ATP luminescence
[2] = viability loss in pontine glioma line – cell-based, JHH-DIPG-1, MIPE4.0, CellTiter-Glo, qHTS, dose response (AID 1347062; cut-off not given, nearly all actives have AC50 up to about 27 µM;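 also: cells exposed to compound for two days before readout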); settings: JHH-DIPG-1 viability, CellTiter-Glo ATP luminescence
[3] = viability loss in pontine glioma line – cell-based, SU-DIPG-IV, MIPE4.0, CellTiter-Glo, qHTS, dose response (AID 1347063; cut-off not given, nearly all actives have AC50 up to about 30 µM;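 also: compound exposure lasted 48 hours before the viability readout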); settings: CellTiter-Glo ATP luminescence
[4] = viability loss in pontine glioma line – cell-based, SU-DIPG-XIII, MIPE5.0, CellTiter-Glo, qHTS, dose response (AID 1347064; cut-off not given, nearly all actives have AC50 up to about 23 µM;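 also: cells exposed to compound for 48 hours before the viability read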); settings: CellTiter-Glo ATP luminescence
[5] = viability loss in pontine glioma line – cell-based, SU-DIPG-XXV, MIPE5.0, CellTiter-Glo, qHTS, dose response (AID 1347065; cut-off not given, nearly all actives have AC50 up to about 26 µM;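 also: cells exposed to compound for 48 hours before ATP readout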); settings: CellTiter-Glo ATP luminescence
[6] = viability loss with induced miR-34 in A549 – imaging, A549 dox-inducible miR-34, nuclei and caspase counts, primary screen (AID 1347080;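 active = compounds whose cell count with miR-34 switched on is under 0.7 times the count with it off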); settings: A549 miR-34 inducible, Hoechst nuclei count, 48 h
[7] = compounds altering HSF1 focus formation in cells – imaging, Selleck Cancer Library (AID 1347162; in the data active = plate-normalised HSF1 focus index below about 0.46); settings: human cells, HSF1 nuclear foci imaging, at 10 µM; SSMD: measured here: HSF1 foci SSMD mean; cell count: measured here: cell number; plate-normalised HSF1 focus index: stronger effect = lower value
[8] = MELAS cybrid and Rieske KO viability enhancers – cell-based, MELAS cybrids, Rieske KO mouse fibroblasts, CellTiter-Glo, primary screen (AID 1508586;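 active = mean z-score across replicates of 1.96 or higher in either the MELAS or the Rieske mutant cell line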;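 also: z relative to plate mean and SD of compound and empty wells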); settings: low glucose
[9] = drug combination growth inhibition, ovarian cancer – cell-based, oncology-focused library, rucaparib conditional, profiling panel (AID 1508598); settings: patient-derived ovarian cancer cells, CellTiter-Glo viability, 144 h, stronger effect = lower value
[10] = growth inhibition of DIPG cells – cell-based, MIPE4.0 library, CellTiter-Glo luminescence, qHTS (AID 1347066; cut-off not given, nearly all actives have AC50 up to about 30 µM;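 also: cells exposed to compound for 48 hours before readout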); settings: SU-DIPG-VI viability, CellTiter-Glo ATP luminescence
[11] = JHH-DIPG-1 glioma cell viability, MIPE5.0 library, CellTiter-Glo luminescence, qHTS (AID 1347067; cut-off not given, nearly all actives have AC50 up to about 26 µM;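 also: cells exposed to compound for 48 hours before readout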); settings: JHH-DIPG-1 glioma viability, CellTiter-Glo ATP luminescence
[12] = growth inhibition of DIPG cells – cell-based, MIPE5.0 library, qHTS (AID 1347068; cut-off not given, nearly all actives have IC50 up to about 30 µM;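 also: cells exposed to compound for 48 hours before viability readout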); settings: SU-DIPG-XXV viability
[13] = at 0.000305 µM, OCI-C5x cells, with rucaparib 10 µM, 100% = cells with rucaparib alone
[14] = at 0.000305 µM, OCI-C5x cells, without rucaparib
[15] = at 0.000305 µM, OCI-P5x cells, with rucaparib 20 µM, 100% = cells with rucaparib alone
[16] = at 0.000305 µM, OCI-P5x cells, without rucaparib
[17] = at 0.00122 µM, OCI-C5x cells, with rucaparib 10 µM, 100% = cells with rucaparib alone
[18] = at 0.00122 µM, OCI-C5x cells, without rucaparib
[19] = at 0.00122 µM, OCI-P5x cells, with rucaparib 20 µM, 100% = cells with rucaparib alone
[20] = at 0.00122 µM, OCI-P5x cells, without rucaparib
[21] = at 0.00488 µM, OCI-C5x cells, with rucaparib 10 µM, 100% = cells with rucaparib alone
[22] = at 0.00488 µM, OCI-C5x cells, without rucaparib
[23] = at 0.00488 µM, OCI-P5x cells, with rucaparib 20 µM, 100% = cells with rucaparib alone
[24] = at 0.00488 µM, OCI-P5x cells, without rucaparib
[25] = at 0.0195 µM, OCI-C5x cells, with rucaparib 10 µM, 100% = cells with rucaparib alone
[26] = at 0.0195 µM, OCI-C5x cells, without rucaparib
[27] = at 0.0195 µM, OCI-P5x cells, with rucaparib 20 µM, 100% = cells with rucaparib alone
[28] = at 0.0195 µM, OCI-P5x cells, without rucaparib
[29] = at 0.0781 µM, OCI-C5x cells, with rucaparib 10 µM, 100% = cells with rucaparib alone
[30] = at 0.0781 µM, OCI-C5x cells, without rucaparib
[31] = at 0.0781 µM, OCI-P5x cells, with rucaparib 20 µM, 100% = cells with rucaparib alone

COc1cc2nccc(Oc3ccc(NC(=O)NC4CC4)c(Cl)c3)c2cc1C(N)=O
1.21: fold change ([6]; measured here: relative caspase fold change +Dox/-Dox)
5580: cell count ([6]; measured here: total cells with miR-34 induction, stronger effect = lower value)
6040: cell count ([6]; measured here: total cells without miR-34 induction)
inactive: fold change ([6]; stronger effect = lower value, cell number ratio, induced over uninduced) 0.924 | plate-normalised HSF1 focus index [7] 1.14 | z-score ([8]; MELAS cybrid survival, CellTiter-Glo 48 h, stronger effect = higher value) -0.303 | viability [9, 13] 125% | viability [9, 14] 110% | viability [9, 15] 111% | viability [9, 16] 105% | viability [9, 17] 100% | viability [9, 18] 110% | viability [9, 19] 112% | viability [9, 20] 114% | viability [9, 21] 108% | viability [9, 22] 103% | viability [9, 23] 110% | viability [9, 24] 112% | viability [9, 25] 103% | viability [9, 26] 113% | viability [9, 27] 117% | viability [9, 28] 114% | viability [9, 29] 103% | viability [9, 30] 112% | viability [9, 31] 111% | viability ([9]; at 0.0781 µM, OCI-P5x cells, without rucaparib) 111% | viability ([9]; at 0.313 µM, OCI-C5x cells, with rucaparib 10 µM, 100% = cells with rucaparib alone) 108% | viability ([9]; at 0.313 µM, OCI-C5x cells, without rucaparib) 110% | viability ([9]; at 0.313 µM, OCI-P5x cells, with rucaparib 20 µM, 100% = cells with rucaparib alone) 108% | viability ([9]; at 0.313 µM, OCI-P5x cells, without rucaparib) 110% | viability ([9]; at 1.25 µM, OCI-C5x cells, with rucaparib 10 µM, 100% = cells with rucaparib alone) 126% | viability ([9]; at 1.25 µM, OCI-C5x cells, without rucaparib) 111% | viability ([9]; at 1.25 µM, OCI-P5x cells, with rucaparib 20 µM, 100% = cells with rucaparib alone) 119% | viability ([9]; at 1.25 µM, OCI-P5x cells, without rucaparib) 112% | viability ([9]; at 5 µM, OCI-C5x cells, with rucaparib 10 µM, 100% = cells with rucaparib alone) 142% | viability ([9]; at 5 µM, OCI-C5x cells, without rucaparib) 111%
2.76: SSMD [7]
6600: cell count [7]
0.105: z-score ([8]; Rieske KO mouse fibroblast survival, CellTiter-Glo 72 h)
active: AC50 [1] 2.09 µM | AC50 [2] 2.35 µM | AC50 [3] 4.69 µM | AC50 [4] 4.68 µM | AC50 [5] 2.35 µM | viability ([9]; at 5 µM, OCI-P5x cells, with rucaparib 20 µM, 100% = cells with rucaparib alone) 91.4% | viability ([9]; at 5 µM, OCI-P5x cells, without rucaparib) 88.9%

C[C@@H](Oc1cc(-c2cnn(C3CCNCC3)c2)cnc1N)c1c(Cl)ccc(F)c1Cl
inactive: plate-normalised HSF1 focus index [7] 0.639 | viability [9, 13] 129% | viability [9, 14] 131% | viability [9, 15] 112% | viability [9, 16] 105% | viability [9, 17] 124% | viability [9, 18] 125% | viability [9, 19] 103% | viability [9, 20] 107% | viability [9, 21] 136% | viability [9, 22] 133% | viability [9, 23] 106% | viability [9, 24] 104% | viability [9, 25] 123% | viability [9, 26] 121% | viability [9, 29] 125% | viability [9, 30] 121% | viability [9, 31] 103%
5640: cell count [7]
-10.4: SSMD [7]
active: AC50 [1] 4.68 µM | AC50 [2] 16.6 µM | AC50 [3] 14.8 µM | AC50 [4] 2.63 µM | AC50 [5] 1.66 µM | AC50 [10] 20.9 µM | AC50 [11] 8.33 µM | IC50 [12] 4.68 µM | viability [9, 27] 98.3% | viability [9, 28] 96.4%
